# Rows were chosen to be rich in hits. Some 2.7% of all compounds tested hit in one or more screens of this group.
# FAS TE block: FAS thioesterase domain inhibitors, primary screen, biochemical, fluorescence intensity, uHTS | AID 602261, 2012 | 360,000 compounds, 0.67% hits | recombinant FAS-TE, OMFH fluorogenic substrate, fluorescence endpoint | inhibition, % at 15 µM | Fatty acid synthase (Homo sapiens), P49327;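 active = compounds whose normalised, plate-corrected inhibition of enzyme fluorescence in the single-dose primary screen is 50% or more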;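 note: 0% = DMSO with enzyme and 100% = substrate without enzyme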
# Target sequence (P49327 whole entry, looked up, the tested form may be a part): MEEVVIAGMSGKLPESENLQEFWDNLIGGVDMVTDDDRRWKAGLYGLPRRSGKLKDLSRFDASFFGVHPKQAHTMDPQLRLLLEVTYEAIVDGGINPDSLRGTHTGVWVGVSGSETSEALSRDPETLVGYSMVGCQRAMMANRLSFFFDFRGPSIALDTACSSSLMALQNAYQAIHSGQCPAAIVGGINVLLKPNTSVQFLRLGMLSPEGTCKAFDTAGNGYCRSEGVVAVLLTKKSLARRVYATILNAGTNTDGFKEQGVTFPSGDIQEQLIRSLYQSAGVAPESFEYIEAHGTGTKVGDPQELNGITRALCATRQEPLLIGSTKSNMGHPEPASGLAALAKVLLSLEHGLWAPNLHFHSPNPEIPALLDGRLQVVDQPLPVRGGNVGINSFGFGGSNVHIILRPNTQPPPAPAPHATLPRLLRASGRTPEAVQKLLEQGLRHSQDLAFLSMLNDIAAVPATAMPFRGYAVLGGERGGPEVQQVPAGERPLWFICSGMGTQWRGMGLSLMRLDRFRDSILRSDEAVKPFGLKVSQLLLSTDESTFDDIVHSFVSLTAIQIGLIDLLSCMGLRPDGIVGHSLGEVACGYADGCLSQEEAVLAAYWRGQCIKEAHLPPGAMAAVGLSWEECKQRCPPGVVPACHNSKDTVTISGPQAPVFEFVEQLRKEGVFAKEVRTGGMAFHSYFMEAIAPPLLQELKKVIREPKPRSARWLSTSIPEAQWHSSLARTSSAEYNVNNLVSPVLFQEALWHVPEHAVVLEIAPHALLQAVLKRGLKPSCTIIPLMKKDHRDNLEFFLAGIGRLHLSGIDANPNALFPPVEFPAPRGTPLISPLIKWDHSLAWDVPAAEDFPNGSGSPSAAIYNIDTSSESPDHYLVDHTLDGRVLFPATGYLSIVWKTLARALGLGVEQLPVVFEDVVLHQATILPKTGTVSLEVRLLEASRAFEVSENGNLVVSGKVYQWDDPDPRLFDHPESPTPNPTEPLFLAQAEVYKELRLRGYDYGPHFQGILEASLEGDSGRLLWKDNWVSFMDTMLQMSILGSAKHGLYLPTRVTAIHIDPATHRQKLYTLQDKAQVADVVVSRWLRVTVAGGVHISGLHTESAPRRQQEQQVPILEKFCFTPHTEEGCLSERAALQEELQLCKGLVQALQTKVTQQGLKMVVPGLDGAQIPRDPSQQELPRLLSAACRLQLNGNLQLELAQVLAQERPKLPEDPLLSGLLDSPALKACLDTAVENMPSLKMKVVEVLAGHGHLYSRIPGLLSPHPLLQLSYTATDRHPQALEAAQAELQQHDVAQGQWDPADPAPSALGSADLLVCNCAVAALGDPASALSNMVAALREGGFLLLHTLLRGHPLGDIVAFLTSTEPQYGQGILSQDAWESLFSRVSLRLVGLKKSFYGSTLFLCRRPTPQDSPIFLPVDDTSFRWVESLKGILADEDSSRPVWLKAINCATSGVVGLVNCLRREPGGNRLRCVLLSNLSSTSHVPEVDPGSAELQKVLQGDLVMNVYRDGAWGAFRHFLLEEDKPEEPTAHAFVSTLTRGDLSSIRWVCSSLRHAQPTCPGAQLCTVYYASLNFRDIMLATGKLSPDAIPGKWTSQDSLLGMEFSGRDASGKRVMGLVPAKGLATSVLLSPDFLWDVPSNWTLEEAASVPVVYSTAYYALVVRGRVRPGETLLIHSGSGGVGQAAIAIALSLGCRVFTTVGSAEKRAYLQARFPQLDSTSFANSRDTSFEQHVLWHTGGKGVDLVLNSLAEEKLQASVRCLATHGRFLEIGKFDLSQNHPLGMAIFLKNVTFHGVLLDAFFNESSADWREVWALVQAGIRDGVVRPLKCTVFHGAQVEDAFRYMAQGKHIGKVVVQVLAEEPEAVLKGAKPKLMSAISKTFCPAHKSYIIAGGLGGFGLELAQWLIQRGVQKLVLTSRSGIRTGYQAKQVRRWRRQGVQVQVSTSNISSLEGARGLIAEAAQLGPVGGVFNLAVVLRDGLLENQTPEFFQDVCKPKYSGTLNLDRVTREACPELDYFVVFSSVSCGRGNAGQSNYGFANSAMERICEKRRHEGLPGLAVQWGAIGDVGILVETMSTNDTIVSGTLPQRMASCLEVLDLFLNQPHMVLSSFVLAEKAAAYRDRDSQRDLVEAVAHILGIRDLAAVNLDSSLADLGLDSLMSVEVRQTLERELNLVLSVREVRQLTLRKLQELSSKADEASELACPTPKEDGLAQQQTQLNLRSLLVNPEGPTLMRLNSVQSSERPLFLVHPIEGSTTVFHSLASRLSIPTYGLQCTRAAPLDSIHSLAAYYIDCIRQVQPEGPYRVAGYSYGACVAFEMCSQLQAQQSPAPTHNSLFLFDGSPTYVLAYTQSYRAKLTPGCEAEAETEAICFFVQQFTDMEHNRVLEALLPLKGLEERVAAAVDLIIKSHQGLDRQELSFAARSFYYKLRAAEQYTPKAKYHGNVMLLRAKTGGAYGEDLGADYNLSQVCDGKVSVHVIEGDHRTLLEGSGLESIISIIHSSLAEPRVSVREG
# PfG6PD inh: PfG6PD enzyme inhibitors, primary screen, biochemical, fluorescence intensity, uHTS | PfGluPho enzyme, NADPH resazurin-diaphorase fluorescence | inhibition, % at 20 µM | 350,000 compounds, 0.78% hits;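 active = inhibition reaching at least a set limit at 20 µM in the primary screen, cut at about 59% in these data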;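 note: 0% = DMSO wells with substrate and 100% = DMSO wells lacking glucose-6-phosphate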
# proKLK7 act: proKLK7 zymogen activators, primary screen, biochemical, fluorescence intensity; purified proKLK7, EDANS-DABCYL substrate fluorescence; 100% is mature enzyme control, 0% vehicle; activation, % at 7 µM; AID 652039, 2013; 370,000 compounds, 0.9% hits; Kallikrein-7 (Homo sapiens), P49862;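 active = activation above the mean of all tested compounds plus 3 SD, computed per campaign excluding outliers beyond control limits, cut at about 13% in these data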
# Neddyl block: inhibitors of cullin neddylation, primary screen, biochemical, TR-FRET, uHTS, NAE and Ubc12. NEDD8-conjugating enzyme Ubc12 (Homo sapiens) + NEDD8-activating enzyme E1 regulatory …. calls only at 25 µM. 360,000 compounds, 0.58% hits. AID 651699, 2012; in the data active = inhibition above about 36%
# KLK7 act conf: proKLK7 zymogen activators, confirmation, biochemical, fluorescence intensity, triplicate | shares compounds with proKLK7 act | purified proKLK7, EDANS-DABCYL substrate fluorescence; scaled: vehicle 0, mature enzyme 100 | activation, % at 7 µM | 3,200 compounds, 68% hits;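 active = activation, as change over the incubation, above the mean of all tested compounds plus 3 SD, cut at about 13% in these data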
# EDANS-DABCYL int: EDANS-DABCYL substrate optical interference, artefact control for kallikrein-7 zymogen activator project, biochemical, fluorescence intensity, high throughput | activation, % at 7 µM | 3,200 compounds, 80% hits | shares compounds with proKLK7 act | no enzyme, 4 h; solvent 0%, active enzyme control 100% | AID 686952, 2013;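 active = activation above the all-compound mean plus 3 SD, ignoring values outside control-based bounds, cut at about 4.8% in these data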;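 note: value is the 4 h activation minus the activation read at time zero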
# EDANS interf: counter-screen for kallikrein-7 activators: EDANS-DABCYL interference, dose response | EDANS-DABCYL peptide fluorescence interference, no enzyme | shares compounds with proKLK7 act | 250 compounds, 20% hits | AID 720493 | EC50, µM;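 active = compounds that raise the fluorescence signal in this interference counterscreen, with EC50 at or below 10 µM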;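 note: intact quenched peptide substrate alone read at 355 nm excitation and 520 nm emission; signal is fluorescence gain from T0 to T4 after four hours at room temperature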
# * marks the source's active call; other numbers are inactive results; i = inactive; . = no result given; + = active, no number.
SMILES,FAS TE block,PfG6PD inh,proKLK7 act,Neddyl block,KLK7 act conf,EDANS-DABCYL int,others
CCN(CC)CCCNc1cc(C)c(C#N)c2nc3ccccc3n12,-2,-3,69*,.,38*,40*,
CCN(CC)CCNc1cc(C)c(C#N)c2nc3ccccc3n12,-5,13,132*,.,10,5.4*,
COc1ccc(-n2nc3ccc(N)cc3n2)cc1,-3,-1,99*,.,77*,82*,
COc1ccc(-c2c(C)c3ccc(O)cc3oc2=O)cc1,-11,-17,82*,.,73*,83*,
c1ccc(Cn2c(SCC3CCC3)nnc2-c2cccnc2)cc1,.,.,0,.,.,.,
COCCCn1c(C(=O)NCCC2=CCCCC2)cc2c(=O)n3cccc(C)c3nc21,1,17,-3,i,.,.,
C#CCNC(=O)c1cc2cccnc2nc1N,.,.,18*,.,46*,45*,
COc1ccc(NC(C)=O)cc1NC(C)c1nc2sc(C)c(C)c2c(=O)[nH]1 (stereo unspecified),-3,27,16*,i,9,9.3*,
CNc1cncc(-c2cccnc2)n1,-8,.,67*,.,76*,79*,
Oc1ccccc1-c1nc(NCC2CCCO2)c2ccccc2n1 (stereo unspecified),24,7,1,i,.,.,
COc1ccc(-c2cc(C(=O)OCC(=O)N3CCOCC3)c3ccccc3n2)cc1,12,10,59*,i,144*,141*,
Cc1cc(C)c2c(N)c(C(=O)Nc3ccccc3Cl)sc2n1,-2,-14,0,.,.,.,
CC(C)(C)C(=O)NC1CCCCN(Cc2ccc(Cl)cc2)C1=O (stereo unspecified),.,.,0,.,.,.,
O=c1[nH]c2cc3c(cc2cc1CN(Cc1nnnn1CC1CCCO1)C1CCCCC1)OCO3 (stereo unspecified),-20,-4,51*,.,-90,-73,
C=CCNC(=S)/N=c1/ccccn1C,-7,10,1,i,.,.,
c1ccc(C2Nc3ccccc3-c3nc4ccccc4n32)cc1 (stereo unspecified),8,10,66*,.,3,5.4*,
CCOC(=O)C1CCN(c2cc3c(cc2NC(=O)c2ccccc2)n(C)c(=O)n3C)CC1,4,13,20*,i,12,12*,
CCCCNC(=O)C1(C(=O)c2ccc(OC)cc2)CC(c2ccccc2C(F)(F)F)=NO1 (stereo unspecified),.,.,-1,.,.,.,
O=C(c1cc(F)ccc1F)N1CCC(Oc2cccnc2)CC1,.,.,1,.,.,.,
O=C(O)c1ccccc1/C=N/NC(=O)c1cc(-c2ccco2)nc2ccccc12,3,22,15*,+,29*,31*,
COCCn1nnnc1CN(Cc1cc2cc(OC)c(OC)cc2[nH]c1=O)C1CCCC1,-7,19,18*,.,-11,-10,
O=Cc1ccc(/C=C2\c3ccccc3C(=O)N2c2ccccc2)o1,.,.,34*,.,62*,59*,
COc1cc2c3nnc(-c4ccc(F)cc4)c-3cn(Cc3cccc(C)c3)c2cc1OC,-46,6,-56,.,.,.,
O=C(NCc1cccs1)c1ccc(Cl)c(S(=O)(=O)N2CCOCC2)c1,-8,0,0,i,.,.,
COc1cc(/C=N/NC(=O)c2ccc(CN3c4cccc5cccc(c45)S3(=O)=O)cc2)cc(OC)c1O,6,-5,-7,.,.,.,
O=C1c2ccccc2NC(c2ccco2)N1NS(=O)(=O)c1ccccc1 (stereo unspecified),-2,7,14*,.,3,4.8*,

# Compound activity deposited in PubChem by several laboratories.
